From PubChem BioAssay
Sampled rows, rich in hits. Any-hit rate of the full collection: about 2.7%.
a7 integrin act = activators of alpha7 integrin expression for muscular dystrophy | alpha7betagal myoblasts, beta-gal FDG fluorescence, 48 h | Potency, µM (doses to about 38.3 µM), most hits filed as activators | 350,000 tested, 0.064% active | AID 624291; also: nearly all actives have a fitted effect of over 60% in size
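alpha7betagal+/- myoblasts (passage 13, 250/well) treated 48 h at 37C with compounds at 1:260 dilution of DMSO stock. Lysed, then beta-galactosidase activity read as FDG fluorescence (ex 480/em 540) after 30 min, with pre-read for autofluorescence.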
BRCA1 expr up = activators of BRCA1 expression; MCF7-BRCA1-FFLuc reporter, luminescence, 48 h; response scale: scaled: vehicle 0%, 10 µM genistein 100%; 380,000 tested, 1.1% active; Potency, µM (highest dose often 46.1 µM), usual class: activators; also: nearly all actives have a fitted effect of over 80% in size
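Luminescence from a BRCA1-driven firefly luciferase in MCF7 cells was read after 48 h compound exposure at 37 C. Data normalized against DMSO and a 10microM genistein activation control, then curve-fitted across the titration.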
GLP1R inv ag = GLP-1 receptor (human) inverse agonism; HEK293 GLP-1R CRE-luciferase, luminescence, 24 h; GLP-1R form is constitutively active; P43220; Potency, µM (series often up to 38.3 µM), most hits filed as inhibitors; 410,000 tested, 1.6% active; also: nearly all actives have a fitted effect of over 55% in size
Target sequence (P43220 whole entry, looked up): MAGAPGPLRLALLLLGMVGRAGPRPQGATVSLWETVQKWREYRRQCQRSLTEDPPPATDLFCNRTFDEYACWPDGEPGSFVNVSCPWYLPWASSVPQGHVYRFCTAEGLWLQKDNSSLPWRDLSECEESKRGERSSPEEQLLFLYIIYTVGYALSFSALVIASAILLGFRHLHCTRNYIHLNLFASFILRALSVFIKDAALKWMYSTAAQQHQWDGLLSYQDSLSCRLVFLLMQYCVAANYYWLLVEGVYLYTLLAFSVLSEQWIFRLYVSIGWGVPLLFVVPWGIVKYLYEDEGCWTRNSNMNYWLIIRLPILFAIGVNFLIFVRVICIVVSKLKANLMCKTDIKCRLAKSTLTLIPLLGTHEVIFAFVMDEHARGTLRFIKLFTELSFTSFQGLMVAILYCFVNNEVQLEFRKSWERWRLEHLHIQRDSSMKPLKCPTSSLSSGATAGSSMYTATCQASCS
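HEK293 cells stably co-expressing constitutively active GLP-1R and a cAMP-responsive luciferase reporter were seeded in DMEM with 10% Nu serum, given compounds after 12 h, and incubated 24 h at 37 deg C. Luminescence was then read.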
GLP-1R agonist = agonists of human GLP-1 receptor; P43220; HEK293 GLP-1R CRE-luciferase, luminescence, 4-6 h; cells express a hypersensitive GLP-1R form; Potency, µM (highest dose often 45.6 µM), actives largely listed as activators; 380,000 tested, 0.007% active
HEK293 tox = cytotoxicity in counter-screen for GLP-1R inverse agonists; 410,000 tested, 0.13% active; HEK293 cAMP-luciferase reporter cells, luminescence, 24 h; Potency, µM (series often up to 38.3 µM), usual class: inhibitors; AID 624418;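 also: loss of luciferase light is scored as toxicity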
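Seeding density was 200 cells/uL; after overnight-length (12 h) culture, 23 nL compounds went on for 24 h at 37 °C. Readout used a luciferase detection reagent, luminescence taken after 12 min at room temperature.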
Large screens that a line does not name were inactive. Calls follow the shape of the dose curve; as a rule, active = well fitted curve in the direction sought with a large enough effect; inconclusive = small, poorly fitted or top-dose-only effect, or another doubt; inactive = no such curve, though single readings can be large; an effect the other way counts as inactive or inconclusive.

O=S(=O)(c1ccc2nc(Nc3ccc(Br)cc3F)ccc2c1)N1CCCC1	none (no result: a7 integrin act, BRCA1 expr up, GLP-1R agonist)
CCn1nc(-c2ccc(C)cc2)nc2c(=O)n(C)c(=O)nc1-2	none (no result: a7 integrin act, GLP1R inv ag, GLP-1R agonist, HEK293 tox)
COc1ccc(Cl)cc1NC(=O)c1cc2nc(-c3ccc4c(c3)OCO4)cc(C(F)(F)F)n2n1	none (no result: a7 integrin act, BRCA1 expr up, GLP-1R agonist)
CCCCc1ccc(NC(=O)COc2cccc3c(=O)n(C)ccc23)cc1	GLP1R inv ag inconclusive (no result: a7 integrin act, GLP-1R agonist)
COC(=O)c1ccc(N=Nc2ccccc2)cc1	a7 integrin act inconclusive, BRCA1 expr up 10µM
O=C(NCCOc1nc(N2CCCCC2)nc(N2CCCCC2)n1)Nc1ccccc1	GLP1R inv ag inconclusive
c1ccc(C(c2ccccc2)c2noc(CN3CCN(C4CCCC4)CC3)n2)cc1	GLP1R inv ag 13µM
CCOC(=O)c1ccccc1NC(=O)Cn1c(=O)n(CCC(=O)N2CCc3ccccc3C2)c(=O)c2ccccc21	none (no result: a7 integrin act)
Cc1cc(-n2c(SCC(=O)NCc3ccccc3)nc3ccsc3c2=O)ccc1Cl	GLP1R inv ag inconclusive (no result: a7 integrin act, BRCA1 expr up, GLP-1R agonist)
CC1(Cc2ccccc2OC(F)(F)F)C(=O)Nc2cc(-c3ccccc3Cl)ccc21 (configuration not stated)	GLP1R inv ag 5.6µM, HEK293 tox inconclusive (no result: a7 integrin act)
CCN(CC)CCn1c(=N)n(CC(O)COc2ccccc2C)c2ccccc21 (configuration not stated)	GLP1R inv ag 10µM, HEK293 tox inconclusive (no result: a7 integrin act, BRCA1 expr up, GLP-1R agonist)
CCN(CC)c1cc(C)c2cc(NC(=O)/C=C/c3ccc(C)cc3)ccc2n1	none (no result: a7 integrin act)
COc1ccc(-c2csc(N(C)C(=O)c3cccs3)n2)cc1	BRCA1 expr up 10µM
CC(=O)Oc1ccc(Cl)cc1CN(C(C)=O)C1CCCCC1	GLP1R inv ag 8.9µM
O=C(NCC12CC3CC(CC(C3)C1)C2)c1cc2n(n1)C(C(F)(F)F)CC(c1ccco1)N2 (configuration not stated)	GLP1R inv ag 3.55µM
COc1ccc(CN2CCN(C(c3ccc(F)cc3)c3ccc(F)cc3)CC2)c(OC)c1OC	GLP1R inv ag 10µM, HEK293 tox inconclusive (no result: a7 integrin act)
O=C(NCCC1=CCCCC1)c1ccc(Cl)c(S(=O)(=O)N2CCCCC2)c1	GLP1R inv ag 3.5µM
CN(C)CCCNC(=S)N1CCC(C(=O)c2ccc(Cl)cc2)CC1	GLP1R inv ag 2µM
O=C(CCC(=O)c1ccc[nH]1)c1ccc(Cl)cc1	BRCA1 expr up 7.1µM
Cc1cc(/C=C2\C=Cc3ccccc32)cc(C)c1N	none (no result: a7 integrin act, GLP1R inv ag, GLP-1R agonist, HEK293 tox)
COc1ccc(CC(=O)Nc2nc(-c3ccc(F)c(F)c3)cs2)cc1	GLP1R inv ag 11µM
CC(C)(C)NC(=O)CSc1nnc(-c2ccccc2)c(-c2ccccc2)n1	GLP1R inv ag 8.91µM
C/C(=C(\CCO)SSCC1CCCO1)N(C=O)Cc1cnc(C)nc1N (configuration not stated)	none (no result: a7 integrin act, BRCA1 expr up, GLP1R inv ag, HEK293 tox)
Cc1cc(C(=O)COc2cccc([N+](=O)[O-])c2)c(C)n1C1CC1	BRCA1 expr up 7.1µM
Cc1ccc2sc(N3CCN(C(=O)C4COc5ccccc5O4)CC3)nc2c1C (configuration not stated)	none (no result: a7 integrin act, GLP-1R agonist)
CCCN(CCC)S(=O)(=O)c1ccc(Cl)c([N+](=O)[O-])c1	GLP1R inv ag inconclusive, HEK293 tox 13µM
CC(C)c1cc(C(=O)Nc2cccc(Cl)c2)no1	BRCA1 expr up 7.1µM
COc1ccc(NC(=O)C[C@H]2C(=O)N(Cc3cccnc3)C[C@@H]2Cc2ccccc2)cc1	none
Nc1[nH]c(=S)nc2nnsc12	none (no result: a7 integrin act, GLP1R inv ag, GLP-1R agonist, HEK293 tox)
Cc1cccc(C(=O)O/N=C(\N)c2ccccn2)c1	GLP1R inv ag 2µM, HEK293 tox inconclusive
O=c1[nH]c2c(-c3nc(-c4ccc(Cl)cc4)cs3)c(O)cn2c2ccccc12	none (no result: a7 integrin act, GLP1R inv ag, GLP-1R agonist, HEK293 tox)
COc1ccc(C2=Nc3ccccc3N(C(=O)c3ccc(C(F)(F)F)cc3)C2C(=O)NCc2ccccc2)cc1 (configuration not stated)	GLP1R inv ag 6.3µM (no result: a7 integrin act, BRCA1 expr up, GLP-1R agonist)
CC(C)c1ccc(Nc2c(-c3ccccc3O)nc3cnccn23)cc1	GLP1R inv ag 10µM (no result: a7 integrin act)
O=C(c1ccc2c(=O)n3c(nc2c1)CCCCC3)N1CCN(c2ccc(F)cc2)CC1	GLP1R inv ag 5µM
COc1ccc2cc(CCNC(=O)c3ccco3)c(=O)[nH]c2c1	none
COc1ccc2nc3oc(C(=O)NCc4ccccc4OC)cc3cc2c1	none (no result: a7 integrin act)
